Here are results for nine compounds from PubChem BioAssay (NCI).

What all share (assay): NCI-60 one-dose screen, 48 h (100 = growth as untreated, 0 = no growth, -100 = all killed)
For one experiment, the system named is DU-145 prostate. As to conditions: 10 µM unless noted.
The test system of the next experiment is K-562 leukemia. Conditions: 10 µM unless noted.
The next experiment concerns MALME-3M melanoma. As to conditions: 10 µM unless noted.
The next experiment has as its system RXF 393 renal. Conditions: 10 µM unless noted.
The subject of the next experiment is SF-268 CNS. As to conditions: 10 µM unless noted.
The next experiment deals with SF-295 CNS. As to conditions: 10 µM unless noted.
Another experiment concerns SF-539 CNS. Conditions: 10 µM unless noted.
A further experiment relates to UACC-257 melanoma. As to conditions: 10 µM unless noted.
Another experiment concerns HCT-15 colon. As to conditions: 10 µM unless noted.
For the next experiment, the system named is SNB-75 CNS. As to conditions: 10 µM unless noted.
The test system of a further experiment is SNB-19 CNS. As to conditions: 10 µM unless noted.
The next experiment relates to U251 CNS. Conditions: 10 µM unless noted.
In the next experiment the test system is PC-3 prostate. Conditions: 10 µM unless noted.
The next experiment deals with SK-MEL-5 melanoma. As to conditions: 10 µM unless noted.
In a further experiment the test system is UACC-62 melanoma. Conditions: 10 µM unless noted.
The test system of a further experiment is SK-MEL-28 melanoma. As to conditions: 10 µM unless noted.
For another experiment, the system named is M14 melanoma. As to conditions: 10 µM unless noted.
For another experiment, the system named is HT29 colon. Conditions: 10 µM unless noted.
The test system of a further experiment is MDA-MB-231 breast. Conditions: 10 µM unless noted.
The test system of another experiment is LOX IMVI melanoma. As to conditions: 10 µM.

This is part of a sample that, as a whole, favours compounds with a hit. Of some 83,000 tested, about 20% had one in any assay.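 Step 1: grow cells in 96-well plates. Step 2: add test compound at a single concentration. Step 3: incubate 48 h. Step 4: record percent growth.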 A number with no mark means an inactive call. Activity calls are given as the source filed them. The calls were made as follows: active = growth percent below 10; inactive = the rest.

`N#Cc1c(-c2ccc(Cl)cc2)nc2n[nH]c(-c3ccc(Cl)cc3)c2c1-c1ccc(C(F)(F)F)cc1`: the growth is 19.8% in the experiment with DU-145 prostate; -21.3% (active) with K-562 leukemia; -25.8% (active) in the experiment with MALME-3M melanoma; -14.7% (active) in the experiment on RXF 393 renal; 6.49% (active) in the experiment on SF-268 CNS; -54% (active) in the experiment on SF-295 CNS. Moreover, the growth is -79.3% (active) in the experiment with SF-539 CNS; 7.34% (active) in the experiment with UACC-257 melanoma; -47.2% (active) in the experiment on HCT-15 colon; -17.5% (active) in the experiment with SNB-75 CNS; 11.3% in the experiment on SNB-19 CNS; -33.6% (active) with U251 CNS. Moreover, the growth is 8.27% (active) in the experiment with PC-3 prostate, -84% (active) in the experiment on SK-MEL-5 melanoma, -58.6% (active) with UACC-62 melanoma and 1.54% (active) with SK-MEL-28 melanoma.

For `CC(C)CCNC(=O)N/C(N)=N/c1nc2ccccc2s1`, the growth is 66.4% in the experiment with DU-145 prostate; 28.7% in the experiment on K-562 leukemia; 77.1% in the experiment on MALME-3M melanoma; 74.7% with RXF 393 renal; 72% with SF-268 CNS; 45.3% in the experiment with SF-295 CNS. The growth in the experiment on SF-539 CNS was 56.8%; with UACC-257 melanoma, 35.5%; in the experiment on M14 melanoma, 79.6%; in the experiment on HCT-15 colon it was 48.4%; in the experiment on SNB-75 CNS, 82.2%; in the experiment with SNB-19 CNS, 58.4%. Further, the growth is 67.4% in the experiment with U251 CNS; 62.6% in the experiment with PC-3 prostate; 15.8% in the experiment with SK-MEL-5 melanoma; 59.2% in the experiment on UACC-62 melanoma; 81.3% with SK-MEL-28 melanoma.

Take `N#Cc1c(-c2ccc(Cl)cc2)nc2n[nH]c(-c3ccc(Cl)cc3)c2c1-c1cccs1`: the growth in the experiment on DU-145 prostate was 65.1%; in the experiment on K-562 leukemia, 16.9%; in the experiment with MALME-3M melanoma, 55.6%; with RXF 393 renal it was 58.2%; with SF-268 CNS, 72.9%; with SF-295 CNS it was 63.6%. The growth is 64.1% with SF-539 CNS; 58.1% in the experiment with UACC-257 melanoma; 41.9% in the experiment on HCT-15 colon; 47% in the experiment on HT29 colon; 77.5% with SNB-75 CNS; 75.1% in the experiment on SNB-19 CNS. Also, the growth in the experiment on U251 CNS is 58.6%; with PC-3 prostate, 34.3%; with SK-MEL-5 melanoma, 40.8%; in the experiment with UACC-62 melanoma, 60.9%; with SK-MEL-28 melanoma, 76.1%.

On to `CC(=O)Nc1cccc(Nc2nc(NCc3ccccc3)c3ccccc3n2)c1`, for which the growth in the experiment on DU-145 prostate is -93.7% (active); in the experiment on K-562 leukemia, -59% (active); in the experiment with MALME-3M melanoma, -94.2% (active); in the experiment on RXF 393 renal it was -95.2% (active); in the experiment with SF-268 CNS, -72.8% (active); in the experiment with SF-295 CNS, -98.9% (active). The growth in the experiment with SF-539 CNS is -98% (active); with UACC-257 melanoma it was -83.6% (active); in the experiment on HCT-15 colon, -87.1% (active); in the experiment with HT29 colon, -86.5% (active); in the experiment on SNB-75 CNS, -93.8% (active); in the experiment with SNB-19 CNS, -98.3% (active). In addition, the growth is -76.4% (active) in the experiment with U251 CNS; -73.2% (active) in the experiment with PC-3 prostate; -98.2% (active) with SK-MEL-5 melanoma; -97.8% (active) with UACC-62 melanoma; -95.9% (active) with SK-MEL-28 melanoma.

In the case of `O=C1Nc2cc(Cl)ccc2/C1=C/c1cccc(OCc2ccccn2)c1`, the growth in the experiment on DU-145 prostate was 9.98% (active); with K-562 leukemia it was 4.79% (active); in the experiment on MALME-3M melanoma, 36.4%; in the experiment with RXF 393 renal, -3.29% (active); in the experiment with SF-268 CNS, 13.1%; in the experiment on SF-295 CNS, 13.6%. Moreover, the growth in the experiment with SF-539 CNS was -48.2% (active); with UACC-257 melanoma, 44.4%; with M14 melanoma, -9.46% (active); in the experiment with HCT-15 colon, 7.16% (active); in the experiment on SNB-75 CNS it was 51.3%; in the experiment with SNB-19 CNS, 20.5%. The growth in the experiment with U251 CNS was -17.4% (active); with PC-3 prostate, 20.1%; with SK-MEL-5 melanoma it was 6.08% (active); with UACC-62 melanoma, 5.17% (active); in the experiment with SK-MEL-28 melanoma, 39.5%.

Consider `COc1ccc(C(=O)/C=C/c2c(F)cccc2Cl)cc1S(N)(=O)=O`, for which the growth in the experiment with DU-145 prostate was -0.489% (active); in the experiment on MALME-3M melanoma it was 12.7%; with MDA-MB-231 breast, 17.2%; in the experiment with RXF 393 renal it was -44.4% (active); with SF-268 CNS it was 24.4%; in the experiment on SF-295 CNS, 12.7%. The growth was -62.9% (active) in the experiment with SF-539 CNS; 12.7% in the experiment with UACC-257 melanoma; -59.4% (active) in the experiment on M14 melanoma; -11.9% (active) in the experiment on HCT-15 colon; 8.46% (active) with HT29 colon; 29.7% in the experiment on SNB-75 CNS. The growth was 19.6% in the experiment with SNB-19 CNS; -86.8% (active) with U251 CNS; 18.8% in the experiment with PC-3 prostate; 15.4% with UACC-62 melanoma; -69.1% (active) with LOX IMVI melanoma; -4.35% (active) in the experiment with SK-MEL-28 melanoma.

As to `COc1ccc(NC(=O)c2sc3nc(C(C)C)ccc3c2N)cc1`, the growth is 78.9% with DU-145 prostate; 50% in the experiment with K-562 leukemia; 83.4% in the experiment on MALME-3M melanoma; 89.2% in the experiment on RXF 393 renal; 99.7% in the experiment with SF-268 CNS; 72.3% with SF-295 CNS. For the same compound, the growth with SF-539 CNS is 84.1%; with UACC-257 melanoma, 88.7%; in the experiment with M14 melanoma, 93.4%; in the experiment with HCT-15 colon, 69.5%; in the experiment with SNB-75 CNS, 104%; in the experiment with SNB-19 CNS, 91.4%. Besides, the growth is 84.6% with U251 CNS; 71.7% with PC-3 prostate; 44.6% in the experiment on SK-MEL-5 melanoma; 85.6% in the experiment on UACC-62 melanoma; 94% with SK-MEL-28 melanoma.

In the case of `CN1CCN(c2ccc3c(c2)nc(NNC(=O)c2ncccn2)c2cccn23)CC1`, the growth in the experiment with DU-145 prostate is 1.57% (active); with MALME-3M melanoma, -41.8% (active); in the experiment on MDA-MB-231 breast it was -45.8% (active); in the experiment on RXF 393 renal, -53.6% (active); in the experiment on SF-268 CNS, -15.7% (active); in the experiment on SF-295 CNS it was -90% (active). For the same compound, the growth in the experiment with SF-539 CNS was -83% (active); in the experiment with UACC-257 melanoma, 17.8%; in the experiment with M14 melanoma, -53.5% (active); in the experiment on HCT-15 colon it was 1.47% (active); in the experiment on HT29 colon it was 11.2%; with SNB-75 CNS, -46.9% (active). The growth in the experiment with SNB-19 CNS was 16.5%; in the experiment with U251 CNS it was -38.7% (active); in the experiment on PC-3 prostate, 6.1% (active); with UACC-62 melanoma it was -35.1% (active); in the experiment on LOX IMVI melanoma, -62.8% (active); in the experiment on SK-MEL-28 melanoma it was -27.6% (active).

As to `COc1ccc(-c2nnc3ccc(N/N=C/c4ccc(O)cc4)nn23)cc1`, the growth in the experiment with DU-145 prostate was 51.9%; with MALME-3M melanoma, 64.2%; in the experiment on MDA-MB-231 breast, 60.6%; with RXF 393 renal, 42.7%; in the experiment with SF-268 CNS, 35.8%; in the experiment with SF-295 CNS, 43.6%. Moreover, the growth with SF-539 CNS is 36.4%; in the experiment with UACC-257 melanoma, 82.3%; in the experiment on M14 melanoma, 56.4%; with HCT-15 colon, 26.7%; in the experiment with HT29 colon it was 87.4%; with SNB-75 CNS it was 53.6%. Besides, the growth was 67.6% in the experiment on U251 CNS; 40.5% in the experiment with PC-3 prostate; 58.8% in the experiment on UACC-62 melanoma; -54.8% (active) in the experiment on LOX IMVI melanoma; 69.1% in the experiment on SK-MEL-28 melanoma.
